# Data as given in PubChem BioAssay (NCATS).
# A number with no mark means an inactive call. Inconclusive results are not listed. Active and inactive are the calls of the source. Unless noted, calls come from the whole dose curve; as a rule, active = well fitted curve in the direction sought with a large enough effect; inconclusive = small, poorly fitted or top-dose-only effect, or another doubt; inactive = no such curve, though single readings can be large; an effect the other way counts as inactive or inconclusive. Where a SMILES comes first, the peptide text is derived from it. [ ]: non-standard residue; d: D form. pGlu = O=C1CC[C@@H](C(=O)O)N1
# Experiments:
# UISO = assay: qHTS assay to identify novel small-molecules to repurpose for Merkel cell carcinoma treatment (AID 1296009); conditions: MCC and control cell lines, CellTiter-Glo viability, 72 h; series mostly up to 46 µM; note: % is set by controls: 0 for no effect and ±100 for the full control effect; nearly all actives have a fitted effect of over 60% in size
# In short: (§1)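 Viability readout: ATP luminescence (CellTiter-Glo) after 72 hr drug exposure at 37 degree celsius. Dose-response format was 8 points for NPC and 11 points for MIPE; data normalized to in-plate controls.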
# WaGa = assay: as above; conditions: MCC and control cell lines, CellTiter-Glo viability, 72 h; series mostly up to 46 µM
# In short: as §1
# C33A = assay: Primary qHTS to identify gynecologic anti-cancer compounds using libraries of approved drugs and bioactive compounds (AID 1345084); conditions: Gynecologic cancer cell panel viability, ATPlite luminescence, 48 h; series mostly up to 57.5 µM; note: % is set by controls: 0 for no effect and ±100 for the full control effect; nearly all actives have a fitted effect of over 55% in size
# In short: (§2)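 In this quantitative HTS, cell killing is estimated from loss of ATP-dependent luciferase light. Cells see five compound concentrations over a 48 h exposure.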
# CASKI = assay: as above; conditions: Gynecologic cancer cell panel viability, ATPlite luminescence, 48 h; series mostly up to 57.5 µM
# In short: as §2
# Es-2 = assay: as above; conditions: Gynecologic cancer cell panel viability, ATPlite luminescence, 48 h; series mostly up to 57.5 µM
# In short: as §2
# HeLa = assay: as above; conditions: Gynecologic cancer cell panel viability, ATPlite luminescence, 48 h; series mostly up to 57.5 µM
# In short: as §2
# Hek293T = assay: as above; conditions: Gynecologic cancer cell panel viability, ATPlite luminescence, 48 h, control line for the selectivity index; series mostly up to 57.5 µM
# In short: as §2
# JEG-3 = assay: as above; conditions: Gynecologic cancer cell panel viability, ATPlite luminescence, 48 h; series mostly up to 57.5 µM
# In short: as §2
# OV90 = assay: as above; conditions: Gynecologic cancer cell panel viability, ATPlite luminescence, 48 h; series mostly up to 57.5 µM
# In short: as §2
# PA-1 = assay: as above; conditions: Gynecologic cancer cell panel viability, ATPlite luminescence, 48 h; series mostly up to 57.5 µM
# In short: as §2
# SKOV3 = assay: as above; conditions: Gynecologic cancer cell panel viability, ATPlite luminescence, 48 h; series mostly up to 57.5 µM
# In short: as §2
# Tov-21-G = assay: as above; conditions: Gynecologic cancer cell panel viability, ATPlite luminescence, 48 h; series mostly up to 57.5 µM
# In short: as §2
# Tov112D = assay: as above; conditions: Gynecologic cancer cell panel viability, ATPlite luminescence, 48 h; series mostly up to 57.5 µM
# In short: as §2
# [1] = Drug repurposing screens with cells derived from glioblastoma tumor samples (AID 1345199); conditions: GBM patient neurospheres viability, ATP luminescence, 48 h; note: nearly all actives have a fitted effect of over 40% in size; note: potency is the fitted concentration of half-maximal effect; for activity, negative = cell killing: % is set by controls: 0 for no effect and ±100 for the full control effect
# In short: (§3)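 Primary testing used CD133+ neurospheres from four GBM patients, seven concentrations, 48 h exposure and ATP-based viability; confirmation added three slower-growing patient lines.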
# astro = assay: as above; conditions: viability, ATP luminescence, 48 h; series mostly up to 45.9 µM
# In short: as §3
# [2] = biological target: Nuclear receptor subfamily 1 group I member 2 (Rattus norvegicus) (UniProt Q9R1A7); assay: qHTS assay for small molecule activators of the rat pregnane X receptor (rPXR) signaling pathway (AID 651751; call rule not given here; note: 0% is about no effect); conditions: rPXR reporter cells, luciferase (One-Glo), 24 h
# [3] = qHTS assay for small molecule activators of the human pregnane X receptor (PXR) signaling pathway (AID 720659; call rule not given here; note: 0% is about no effect)
# [4] = at 45.9 µM (top of the series), tumour line B
# [5] = at 45.9 µM (top of the series), tumour line D
# [6] = at 46.1 µM (top of the series), tumour line C
# [7] = at 20 µM (top of the series), tumour line C
# [8] = at 21.2 µM (top of the series), tumour line B
# [9] = at 21.2 µM (top of the series), tumour line D
# [10] = at 46 µM (top of the series), tumour line A
# Sequence of Nuclear receptor subfamily 1 group I member 2 (Rattus norvegicus) (Q9R1A7 whole entry, looked up): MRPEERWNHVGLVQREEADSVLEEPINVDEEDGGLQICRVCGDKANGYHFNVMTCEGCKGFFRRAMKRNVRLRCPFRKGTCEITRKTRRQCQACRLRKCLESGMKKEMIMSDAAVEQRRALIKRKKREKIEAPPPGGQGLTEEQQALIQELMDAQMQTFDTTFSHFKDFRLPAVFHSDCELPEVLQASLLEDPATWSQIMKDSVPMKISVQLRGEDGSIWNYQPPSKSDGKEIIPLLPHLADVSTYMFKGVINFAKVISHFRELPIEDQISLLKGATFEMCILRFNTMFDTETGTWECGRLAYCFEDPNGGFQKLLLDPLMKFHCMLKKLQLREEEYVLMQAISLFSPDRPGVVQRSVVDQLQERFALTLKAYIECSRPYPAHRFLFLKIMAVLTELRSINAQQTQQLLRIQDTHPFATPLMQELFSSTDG
smiles,measurement,setting,value
O=C(OCc1ccccc1)c1ccc(O)cc1,outcome,UISO,inactive
same,outcome,WaGa,inactive
same,Potency,C33A,inactive
same,Potency,CASKI,inactive
same,Potency,Es-2,inactive
same,Potency,HeLa,inactive
same,Potency,Hek293T,inactive
same,Potency,JEG-3,inactive
same,Potency,OV90,inactive
same,Potency,PA-1,inactive
same,outcome,SKOV3,inactive
same,Potency,Tov-21-G,inactive
same,outcome,Tov112D,inactive
same,"activity, negative = cell killing",[1]; [4],-16.7%
same,"activity, negative = cell killing",[1]; [5],-12.6%
same,"activity, negative = cell killing",[1]; [6],10.4%
same,Potency,astro,inactive
same,max response,[2],2.15%
same,outcome,[3],inactive
Cc1c(N)nc([C@H](CC(N)=O)NC[C@H](N)C(N)=O)nc1C(=O)N[C@H](C(=O)N[C@H](C)[C@@H](O)[C@H](C)C(=O)N[C@H](C(=O)NCCc1nc(-c2nc(C(=O)NCCCCN=C(N)N)cs2)cs1)[C@@H](C)O)[C@@H](O[C@@H]1O[C@@H](CO)[C@@H](O)[C@H](O)[C@@H]1O[C@H]1O[C@H](CO)[C@@H](O)[C@H](OC(N)=O)[C@@H]1O)c1cnc[nH]1,"activity, negative = cell killing",[1]; [4],-16.7%
same,"activity, negative = cell killing",[1]; [6],-15.4%
CN(C)CCCSc1ccccc1NC(=O)/C=C/c1ccccc1,outcome,UISO,inactive
same,outcome,WaGa,inactive
same,Potency,C33A,inactive
same,Potency,CASKI,inactive
same,Potency,Es-2,inactive
same,Potency,HeLa,inactive
same,Potency,Hek293T,inactive
same,Potency,JEG-3,inactive
same,Potency,PA-1,inactive
same,outcome,SKOV3,inactive
same,Potency,Tov-21-G,inactive
same,outcome,Tov112D,inactive
same,"activity, negative = cell killing",[1]; [4],-25.4%
same,Potency,[1]; tumour line A,10 µM (active)
same,Potency,astro,inactive
CN(C)CCOc1ccc(/C(=C(/CCCl)c2ccccc2)c2ccccc2)cc1,"activity, negative = cell killing",[1]; [6],-18.9%
same,Potency,[1]; tumour line A,8.91 µM (active)
same,Potency,[1]; tumour line D,12.6 µM (active)
CCOC(=O)C1=C(COCCN)NC(C)=C(C(=O)OC)C1c1ccccc1Cl (configuration not stated),"activity, negative = cell killing",[1]; [4],-28.9%
same,Potency,[1]; tumour line A,11.2 µM (active)
C[C@@H]1NC(=O)[C@@H](N)CNC(=O)[C@H](C2CCNC(N)=N2)NC(=O)/C(=C/NC(N)=O)NC(=O)[C@H](CNC(=O)C[C@@H](N)CCCN)NC1=O (some centres not stated),"activity, negative = cell killing",[1]; [7],24.6%
same,"activity, negative = cell killing",[1]; [8],-11.2%
same,"activity, negative = cell killing",[1]; [9],-13.8%
same,"activity, negative = cell killing",[1]; [4],-12.9%
same,"activity, negative = cell killing",[1]; [5],-1.47%
same,"activity, negative = cell killing",[1]; [6],-18.8%
same,Potency,astro,inactive
NC(=S)NS(=O)(=O)c1ccc(N)cc1,"activity, negative = cell killing",[1]; [4],-6.04%
same,"activity, negative = cell killing",[1]; [5],0.448%
same,"activity, negative = cell killing",[1]; [10],-23.8%
same,"activity, negative = cell killing",[1]; [6],-8.76%
O=[n+]1ccn([O-])c2ccccc21,"activity, negative = cell killing",[1]; [4],-6.39%
same,"activity, negative = cell killing",[1]; [5],-13.6%
same,"activity, negative = cell killing",[1]; [10],-22.5%
same,"activity, negative = cell killing",[1]; [6],-17%
CC(C)=CCC/C(C)=C/CC/C(C)=C/CC/C(C)=C/CC1=C(C)C(=O)c2ccccc2C1=O,"activity, negative = cell killing",[1]; [4],-29.7%
same,Potency,[1]; tumour line A,10 µM (active)
same,Potency,[1]; tumour line C,23.1 µM (active)
O=C1[O][Bi][O]c2ccccc21,"activity, negative = cell killing",[1]; [4],-16%
same,"activity, negative = cell killing",[1]; [5],-27.4%
same,"activity, negative = cell killing",[1]; [10],-26.1%
same,"activity, negative = cell killing",[1]; [6],-6.82%
CCC(O)c1ccccc1 (configuration not stated),"activity, negative = cell killing",[1]; [4],-1.17%
same,"activity, negative = cell killing",[1]; [5],0.662%
same,"activity, negative = cell killing",[1]; [10],-1.63%
same,"activity, negative = cell killing",[1]; [6],4.78%
NC(=O)C1c2ccccc2CCc2ccccc21,"activity, negative = cell killing",[1]; [4],4.21%
same,"activity, negative = cell killing",[1]; [5],-18.6%
same,"activity, negative = cell killing",[1]; [10],-34%
same,"activity, negative = cell killing",[1]; [6],-17.6%
same,Potency,astro,inactive
COC1=C(OC)C(=O)C(C/C=C(\C)CC/C=C(\C)CC/C=C(\C)CC/C=C(\C)CC/C=C(\C)CC/C=C(\C)CC/C=C(\C)CC/C=C(\C)CC/C=C(\C)CCC=C(C)C)=C(C)C1=O,"activity, negative = cell killing",[1]; [4],2.27%
same,"activity, negative = cell killing",[1]; [5],-1.65%
same,"activity, negative = cell killing",[1]; [10],-4.78%
same,"activity, negative = cell killing",[1]; [6],7.72%
O=C(O)/C=C/c1ccccc1,"activity, negative = cell killing",[1]; [4],-13.6%
same,"activity, negative = cell killing",[1]; [5],12.4%
same,"activity, negative = cell killing",[1]; [10],-20.1%
same,"activity, negative = cell killing",[1]; [6],7.51%
O=C1N=C2SCCN2C(=O)C1Cc1ccc(Cl)cc1 (configuration not stated),"activity, negative = cell killing",[1]; [4],-17.4%
same,"activity, negative = cell killing",[1]; [5],-11.7%
same,"activity, negative = cell killing",[1]; [6],-2.54%
COc1ccc2cc([C@H](C)CO)ccc2c1,"activity, negative = cell killing",[1]; [4],-14.5%
same,"activity, negative = cell killing",[1]; [5],4.49%
same,"activity, negative = cell killing",[1]; [6],-21.2%
CCN(CC)CCOc1ccccc1OC,"activity, negative = cell killing",[1]; [4],5.43%
same,"activity, negative = cell killing",[1]; [5],-13.8%
same,"activity, negative = cell killing",[1]; [6],-28.2%
CN1CCC(OC(=O)C(Oc2ccc(Cl)cc2)Oc2ccc(Cl)cc2)CC1,"activity, negative = cell killing",[1]; [4],-23.9%
same,"activity, negative = cell killing",[1]; [5],-4.4%
same,"activity, negative = cell killing",[1]; [10],-21%
same,"activity, negative = cell killing",[1]; [6],-21%
CCCC(=O)O,"activity, negative = cell killing",[1]; [4],-1.41%
same,"activity, negative = cell killing",[1]; [5],-13.2%
same,"activity, negative = cell killing",[1]; [10],-10.6%
same,"activity, negative = cell killing",[1]; [6],-26.8%
CC[C@H](C)[C@H](NC(=O)[C@H](Cc1ccccc1)NC(=O)[C@H](C)NC(=O)[C@H](CC(=O)O)NC(=O)[C@H](CCCCN)NC(=O)[C@H](CO)NC(=O)[C@@H]1CCCN1C(=O)[C@@H]1CCC(=O)N1)C(=O)NCC(=O)N[C@@H](CC(C)C)C(=O)N[C@@H](CCSC)C(N)=O ([pGlu]PSKDAFIGLM-NH2),"activity, negative = cell killing",[1]; [4],-11.4%
same,"activity, negative = cell killing",[1]; [5],13.8%
same,"activity, negative = cell killing",[1]; [10],-9.58%
same,"activity, negative = cell killing",[1]; [6],-14.3%
C#C[C@]1(O)CC[C@@H]2[C@H]3CCC4=CC(=O)CC[C@H]4[C@H]3C(=C)C[C@@]21CC,"activity, negative = cell killing",[1]; [4],2.86%
same,"activity, negative = cell killing",[1]; [5],-28.7%
same,Potency,[1]; tumour line A,22.4 µM (active)
CCCC1C(=O)N2C(N(C)C)=Nc3ccc(C)cc3N2C1=O (configuration not stated),"activity, negative = cell killing",[1]; [7],-0.417%
same,"activity, negative = cell killing",[1]; [8],-20.8%
same,"activity, negative = cell killing",[1]; [9],-11.9%
same,"activity, negative = cell killing","[1]; at 21.3 µM (top of the series), tumour line A",-28.1%
COc1cc2c(cc1OC)[C@@H](c1ccccc1)CN(C)CC2,"activity, negative = cell killing",[1]; [4],-22%
same,"activity, negative = cell killing",[1]; [5],-9.13%
same,"activity, negative = cell killing",[1]; [6],-17.9%
same,Potency,[1]; tumour line A,20 µM (active)
